Assay results: PubChem BioAssay (Tox21)
Results filed as inconclusive are left out. Entries that show only a call come without a potency. Values without a mark were called inactive. Calls of active or inactive are those of the source. Unless noted, calls come from the whole dose curve; as a rule, active = well fitted curve in the direction sought with a large enough effect in the repeat runs; inconclusive = weak or mixed curves; inactive = no such curve, though single readings can be large; an effect the other way counts as inactive or inconclusive.

How the values were obtained:
[1] = qHTS assay to identify small molecule antagonists of the vitamin D receptor (VDR) signaling pathway - cell viability counter screen (AID 743225); note: nearly all actives have a fitted effect of over 50% in size; note: potency is the fitted concentration of half-maximal effect
How it was run: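 HEK293T VDR-bla; cpd + 1a,25-(OH)2D3 3 nM final, 16 h 37C/5% CO2; B/G FRET substrate 2 h RT; then CellTiter-Glo 30 min RT, luminescence.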

[2] = qHTS assay to identify small molecule agonists of the NFkB signaling pathway (AID 1159509; active = well fitted curve in the direction sought with a large enough effect in the signal ratio in the repeat runs, not every such curve was filed as active; the % refers to the signal ratio; note: series mostly up to about 61 µM)
How it was run: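 Agonist activity was read as beta-lactamase-driven FRET change (460 and 530 nm emission, 405 nm excitation) following 1.5 hr substrate loading at room temperature. Beforehand, ME-180 NFkB-bla reporter cells were treated with compounds for 5 hr at 37 C.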

[3] = qHTS assay to identify small molecule agonists of the NFkB signaling pathway - cell viability counter screen (AID 1159515; calls by dose curve; note: series mostly up to about 61 µM; nearly all actives have a fitted effect of over 55% in size)
How it was run: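 Parallel cytotoxicity counter screen in ME-180 cells carrying an NFkB-response-element beta-lactamase reporter, 2,000 cells/well. Compound exposure lasted 5 hr at 37 C, 5% CO2. Cell viability was quantified by CellTiter-Glo luminescence.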

[4] = qHTS assay to identify small molecule agonists of the endoplasmic reticulum stress response signaling pathway (AID 1159516; active = well fitted activation curve with a large enough effect in the signal ratio in the repeat runs, not every such curve was filed as active; the % refers to the signal ratio)
How it was run: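 Using a HeLa line with an ESRE-driven beta-lactamase gene, agonist activity was measured by FRET substrate fluorescence (460 and 530 nm emission) after cells were treated with compounds for 5 hr at 37 C and 5% CO2.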

[5] = qHTS assay to identify small molecule agonists of the endoplasmic reticulum stress response signaling pathway - cell viability counter screen (AID 1159517; calls by dose curve;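 note: HeLa cells carrying an ER stress response element beta-lactamase reporter; series mostly up to about 61 µM; nearly all actives have a fitted effect of over 50% in size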)
How it was run: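 In parallel with the ESRE reporter read, cytotoxicity was scored by CellTiter-Glo luminescence (30 min, room temperature) on HeLa ESRE-bla cells dosed for 5 hr.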

[6] = qHTS assay to identify small molecule antagonists of the retinoid-related orphan receptor gamma (ROR-gamma) signaling pathway - cell viability counter screen (AID 1159520); note: nearly all actives have a fitted effect of over 50% in size
How it was run: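 Tet-on ROR gamma CHO cells were given compounds for 2 hr, then doxycycline hyclate at 1 uM final, and incubated 16 hr at 37 C. Viability was measured as ATP content by CellTiter-Glo luminescence.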

[7] = target: Nuclear receptor ROR-gamma (Homo sapiens) (UniProt P51449); assay: qHTS assay to identify small molecule antagonists of the retinoid-related orphan receptor gamma (ROR-gamma) signaling pathway (AID 1159521;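 note: CHO cells with doxycycline inducible ROR-gamma driving an RORE luciferase reporter; top concentration of the series differs between compounds; nearly all actives have a fitted effect of over 50% in size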)
How it was run: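 Cells were plated, rested 4 h at 37 C, exposed to compounds for 2 h, then given 1 uM final doxycycline hyclate to induce RORγ expression. After 16 h, ONE-Glo luminescence from the ROR response element reporter was measured.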

[8] = qHTS assay to identify small molecule agonists of the AP-1 signaling pathway - cell viability counter screen (AID 1159525; calls by dose curve; note: nearly all actives have a fitted effect of over 55% in size)
How it was run: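 Same-well cytotoxicity counter screen of the Tox21 10K library in ME-180 cells. The readout is ATP-dependent luminescence after 5 h compound treatment. Data are normalised to DMSO and tetra n-octyl ammonium bromide controls.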

[9] = qHTS assay to identify small molecule agonists of the RXR signaling pathway - cell viability counter screen (AID 1159529)
How it was run: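 Steps: seed RXR-alpha-UAS-bla HEK 293T cells in assay medium containing 2% charcoal-stripped FBS; incubate 5 hr; add compounds in DMSO; incubate 16 hr at 37 C; after the bla read, add CellTiter-Glo and read luminescence at 30 min.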

[10] = qHTS assay to identify small molecule antagonists of the retinoid acid receptor (RAR) signaling pathway - cell viability counter screen (AID 1159551); note: nearly all actives have a fitted effect of over 35% in size
How it was run: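 ATP-based viability, C3RL4 cells, 6 h at 37 C with 1 uM final retinol co-added after compound; luminescence read 30 min post CellTiter-Glo, RT.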

[11] = target: Retinoic acid receptor RXR-alpha (Homo sapiens) (UniProt P19793); assay: qHTS assay to identify small molecule agonists of the RXR signaling pathway (AID 1159527; calls by dose curve; note: nearly all actives have a fitted effect of over 35% in size)
Retinoic acid receptor RXR-alpha (Homo sapiens), sequence (P19793 whole entry, looked up): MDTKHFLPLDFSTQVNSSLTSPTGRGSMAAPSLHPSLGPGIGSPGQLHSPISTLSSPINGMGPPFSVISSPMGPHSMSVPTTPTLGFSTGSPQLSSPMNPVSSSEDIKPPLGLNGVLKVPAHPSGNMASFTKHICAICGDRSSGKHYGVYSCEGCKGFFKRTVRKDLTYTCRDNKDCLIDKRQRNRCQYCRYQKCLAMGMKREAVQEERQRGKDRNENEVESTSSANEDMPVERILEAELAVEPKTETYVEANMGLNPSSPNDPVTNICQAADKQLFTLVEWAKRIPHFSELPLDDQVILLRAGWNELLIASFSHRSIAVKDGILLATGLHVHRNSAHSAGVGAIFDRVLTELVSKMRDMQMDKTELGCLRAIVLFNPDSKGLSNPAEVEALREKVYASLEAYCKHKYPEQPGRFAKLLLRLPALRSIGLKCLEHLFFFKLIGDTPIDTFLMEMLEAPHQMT
How it was run: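 Cells plated at 2,000/well, rested 5 hr at 37 C, pin-dosed with DMSO compound solutions, incubated 16 hr, then loaded with B/G FRET substrate for 2 hr at RT before dual-emission fluorescence reading.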

[12] = qHTS assay to identify small molecule antagonists of the retinoic acid receptor (RAR) signaling pathway (AID 1159552; note: nearly all actives have a fitted effect of over 50% in size)
How it was run: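 Retinol at 1 uM final stimulated RARE-luciferase expression in C3RL4 cells exposed to test compounds for 6 hr at 37 C. Reduced luminescence, read 30 min after detection reagent, indicated pathway antagonism.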

[13] = qHTS assay to identify small molecule agonists of the retinoic acid receptor (RAR) signaling pathway (AID 1159553); note: potency is the fitted concentration of half-maximal effect
How it was run: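 Quantitative high-throughput format: the Tox21 10K library was tested on C3RL4 RARE-luciferase cells for 6 hr at 37 C and 5% CO2, with luminescence measured after a 30 min room-temperature reagent step.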

[14] = qHTS assay to identify small molecule antagonists of the estrogen related receptor (ERR) signaling pathway - cell viability counter screen (AID 1224818);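 note: series mostly up to about 46 µM; viability measured after 17.5 h of compound exposure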
How it was run: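 Quantitative high-throughput viability counter screen in ERR cells. Compounds (DMSO) incubated 17.5 h at 37 C; read-out was CellTiter-Fluor fluorescence.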

[15] = qHTS assay to identify small molecule antagonists of the estrogen related receptor (ERR) signaling pathway (AID 1224819)
How it was run: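 ERR reporter cell line (NTP) plated at 2,000 cells/well, settled 6 h at 37C/5% CO2, then exposed to LOPAC compounds for 18 h at 37C. One-Glo luciferase luminescence read after 30 min at room temperature.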

[16] = qHTS assay to identify small molecule agonists of the estrogen related receptor (ERR) signaling pathway (AID 1224820)
How it was run: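 After 6 h plating (2,000 cells/well) and 18 h compound treatment at 37 C, ERR cells were lysed with One-Glo and luminescence read after 30 min at room temperature.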

[17] = qHTS assay to identify small molecule antagonists of the estrogen related receptor signaling pathway with the pleiotropic PPARgamma coactivator (PGC) cell viability counter screen (AID 1224822; note: series mostly up to about 46 µM)
How it was run: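 Cytotoxicity in the PGC/ERR cell line is assessed with CellTiter-Fluor, read as fluorescence intensity 30 min after reagent addition, following 17.5 h compound treatment at 37 C.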

[18] = tested on: estrogen-related receptor alpha (ERRalpha) with PGC-1alpha coactivator, human; assay: qHTS assay to identify small molecule antagonists of the estrogen related receptor signaling pathway with the pleiotropic PPARgamma coactivator (PGC) (AID 1224821; calls by dose curve)
How it was run: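 Luminescence from One-Glo luciferase reagent (30 min, room temperature) measured after 18 h compound treatment at 37 °C. Cells carry the PGC/ERR reporter and were seeded 6 h prior to dosing.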

[19] = qHTS assay to identify small molecule agonists of the estrogen related receptor signaling pathway with the pleiotropic PPARgamma coactivator (PGC) (AID 1224823)
How it was run: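 Luminescence from One-Glo reagent (30 min, room temperature) was read after 18 h compound treatment at 37 C of PGC/ERR cells plated 6 h beforehand; compounds delivered in DMSO by pin tool.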

CCN(CC)CCOc1ccc(Cc2ccccc2)cc1
Potency [1]: inactive
outcome [2]: inactive
outcome [3]: inactive
outcome [4]: inactive
outcome [5]: inactive
Potency [6]: inactive
Potency [7]: inactive
outcome [8]: inactive
Potency [9]: inactive
outcome [10]: inactive

C=CCCC=C
Potency [1]: inactive
outcome [2]: inactive
outcome [3]: inactive
outcome [4]: inactive
outcome [5]: inactive
Potency [6]: inactive
Potency [7]: inactive
outcome [8]: inactive
Potency [11]: inactive
Potency [9]: inactive
outcome [10]: inactive

CCc1cc(Cl)c(OC)c(C(=O)NC[C@@H]2CCCN2CC)c1O
Potency [1]: inactive
outcome [2]: inactive
outcome [3]: inactive
outcome [4]: inactive
outcome [5]: inactive
Potency [6]: inactive
Potency [7]: inactive
outcome [8]: inactive
outcome [10]: inactive

CC1=NN(c2cc(Cl)c(S(=O)(=O)O)cc2Cl)C(=O)C1N=Nc1ccc(S(=O)(=O)O)cc1 (stereo not given)
Potency [1]: inactive
outcome [2]: inactive
outcome [3]: inactive
outcome [4]: inactive
outcome [5]: inactive
Potency [6]: inactive
Potency [7]: inactive
outcome [8]: inactive
Potency [11]: inactive
Potency [9]: inactive
outcome [10]: inactive

CC(C)C1=CC2=CC[C@@H]3[C@](C)(CCC[C@@]3(C)C(=O)O)[C@H]2CC1
Potency [1]: inactive
outcome [2]: inactive
outcome [3]: inactive
outcome [4]: inactive
outcome [5]: inactive
Potency [6]: inactive
Potency [7]: inactive
outcome [8]: inactive
outcome [10]: inactive
Potency [12]: inactive
Potency [13]: inactive

O=C1CCCCCCCCCCC(=O)OCCO1
Potency [1]: inactive
outcome [2]: inactive
outcome [3]: inactive
outcome [4]: inactive
outcome [5]: inactive
Potency [6]: inactive
Potency [7]: inactive
outcome [8]: inactive
Potency [11]: inactive
Potency [9]: inactive
outcome [10]: inactive
Potency [13]: inactive

CN1CCC[C@@H]1Cc1c[nH]c2ccc(CCS(=O)(=O)c3ccccc3)cc12
Potency [1]: inactive
outcome [2]: inactive
outcome [3]: inactive
outcome [4]: inactive
outcome [5]: inactive
Potency [6]: inactive
Potency [7]: inactive
outcome [8]: inactive
Potency [11]: inactive
outcome [10]: inactive
outcome [14]: inactive
outcome [15]: inactive
outcome [16]: inactive
outcome [17]: inactive

CN1CCN(C2=Nc3ccccc3Oc3ccc(Cl)cc32)CC1
Potency [1]: inactive
outcome [2]: inactive
outcome [3]: inactive
outcome [4]: inactive
outcome [5]: inactive
Potency [6]: inactive
Potency [7]: inactive
outcome [8]: inactive
outcome [10]: inactive
Potency [12]: inactive
Potency [13]: inactive
outcome [14]: inactive
outcome [15]: inactive
outcome [16]: inactive
outcome [18]: inactive
outcome [17]: inactive
outcome [19]: inactive

Cc1nc(-c2ccccn2)ncc1C(=O)Nn1cc(C)c2cc(F)ccc21
Potency [1]: inactive
outcome [2]: inactive
outcome [3]: inactive
outcome [4]: inactive
outcome [5]: inactive
Potency [6]: inactive
Potency [7]: inactive
outcome [8]: inactive
outcome [10]: inactive
Potency [12]: inactive

CN(C)CCOc1ccccc1Cc1ccccc1
Potency [1]: inactive
outcome [2]: inactive
outcome [3]: inactive
outcome [4]: inactive
outcome [5]: inactive
Potency [6]: inactive
Potency [7]: inactive
outcome [8]: inactive
Potency [11]: inactive
outcome [10]: inactive
Potency [12]: inactive
Potency [13]: inactive

Cc1nc(N)nc(N)c1-c1ccc(Cl)c(Cl)c1
Potency [1]: 3.79 µM (active)
outcome [2]: inactive
outcome [3]: inactive
outcome [4]: inactive
outcome [5]: inactive
Potency [6]: inactive
Potency [7]: inactive
outcome [8]: inactive
outcome [10]: inactive
Potency [12]: inactive
Potency [13]: inactive

CN1CCN(C2=Nc3cc(F)ccc3Cc3ccccc32)CC1
outcome [2]: inactive
outcome [3]: inactive
outcome [4]: inactive
outcome [5]: inactive
Potency [6]: inactive
Potency [7]: inactive
outcome [8]: inactive
Potency [11]: inactive
outcome [10]: inactive
Potency [12]: inactive
Potency [13]: inactive

Nc1ccc2ccccc2c1S(=O)(=O)O
Potency [1]: inactive
outcome [2]: inactive
outcome [3]: inactive
outcome [4]: inactive
outcome [5]: inactive
Potency [6]: inactive
Potency [7]: inactive
outcome [8]: inactive
Potency [9]: inactive
outcome [10]: inactive
Potency [12]: inactive
Potency [13]: 24.8 µM (active)

Cc1c(-c2ccccc2)oc2c(C(=O)OCCN3CCCCC3)cccc2c1=O
outcome [2]: inactive
outcome [3]: inactive
outcome [4]: inactive
outcome [5]: inactive
Potency [6]: inactive
Potency [7]: inactive
outcome [8]: inactive
outcome [10]: inactive

Cc1c(C(=O)NCCO)[n+](=O)c2ccccc2n1[O-]
Potency [1]: inactive
outcome [2]: inactive
outcome [3]: inactive
outcome [4]: inactive
outcome [5]: inactive
Potency [6]: inactive
Potency [7]: inactive
outcome [8]: inactive
Potency [11]: inactive
Potency [9]: inactive
outcome [10]: inactive

CCCCNc1ccc(C(=O)OCCN(CC)CC)cc1
Potency [1]: inactive
outcome [2]: inactive
outcome [3]: inactive
outcome [4]: inactive
outcome [5]: inactive
Potency [6]: inactive
Potency [7]: inactive
outcome [8]: inactive
Potency [11]: inactive
outcome [10]: inactive

O=C1Nc2ccc([N+](=O)[O-])cc2C1=O
outcome [2]: inactive
outcome [3]: inactive
outcome [4]: inactive
outcome [5]: inactive
Potency [6]: inactive
Potency [7]: inactive
outcome [8]: inactive
Potency [11]: inactive
Potency [9]: inactive
outcome [10]: inactive
Potency [12]: inactive
Potency [13]: inactive

CCCCCCCCCCCCCCCCOP(=O)([O-])OCC[N+](C)(C)C
outcome [2]: inactive
outcome [3]: inactive
outcome [4]: inactive
outcome [5]: inactive
Potency [6]: inactive
Potency [7]: inactive
outcome [8]: inactive
outcome [10]: inactive
Potency [12]: inactive
Potency [13]: inactive

C=CC(C)(O)CC/C=C(\C)CCC=C(C)C (stereo not given)
outcome [2]: inactive
outcome [3]: inactive
outcome [4]: inactive
outcome [5]: inactive
Potency [6]: inactive
Potency [7]: inactive
outcome [8]: inactive
outcome [10]: inactive

CC(C)=CCC[C@](C)(O)[C@@H]1CC=C(C)CC1
Potency [1]: inactive
outcome [2]: inactive
outcome [3]: inactive
outcome [4]: inactive
outcome [5]: inactive
Potency [6]: inactive
Potency [7]: inactive
outcome [8]: inactive
Potency [11]: inactive
Potency [13]: inactive

O=C(O)C(=O)Cc1c[nH]c2ccccc12
Potency [1]: inactive
outcome [2]: inactive
outcome [3]: inactive
outcome [4]: inactive
outcome [5]: inactive
Potency [6]: inactive
Potency [7]: inactive
outcome [8]: inactive
Potency [9]: inactive
outcome [10]: inactive
Potency [12]: inactive
Potency [13]: 34.4 µM (active)

CC1=C(CC(=O)O)c2cc(F)ccc2/C1=C\c1ccc(S(C)(=O)=O)cc1
Potency [1]: inactive
outcome [2]: inactive
outcome [3]: inactive
outcome [4]: inactive
outcome [5]: inactive
Potency [6]: inactive
Potency [7]: inactive
outcome [8]: inactive
Potency [9]: inactive
outcome [10]: inactive
Potency [12]: inactive
Potency [13]: inactive
outcome [14]: inactive
outcome [15]: inactive
outcome [16]: inactive
outcome [18]: inactive
outcome [17]: inactive
outcome [19]: inactive
